# PglD DTNB: PglD (C. jejuni) enzyme inhibition; purified PglD enzyme, DTNB colorimetric CoA detection; inhibition, % at 12.5 µM; 360,000 tested, 0.098% active; in the data active = inhibition above about 16%, passing the limit was not always enough
# miR122 inh: blocks miR-122 activity in Huh7 sensor cells; Huh7 miR-122 Renilla luciferase sensor, 48 h; neutral wells = 0, positive control = 100; activation (reporter increase), % at 12.5 µM; 340,000 tested, 0.3% active; AID 602342;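 active = mean replicate activation score at least 90 and every replicate individually at or above 90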;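 note: higher luciferase means less miR-122 activity so hits act as miR-122 inhibitors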
# NSD2 inh: blocks human histone methyltransferase NSD2; NSD2 peptide methylation, AlphaScreen, 120 min; inhibition, % at 12.5 µM; 310,000 tested, 0.54% active; AID 743445; in the data active = inhibition above about 50%
# Target sequence (O96028 whole entry, looked up): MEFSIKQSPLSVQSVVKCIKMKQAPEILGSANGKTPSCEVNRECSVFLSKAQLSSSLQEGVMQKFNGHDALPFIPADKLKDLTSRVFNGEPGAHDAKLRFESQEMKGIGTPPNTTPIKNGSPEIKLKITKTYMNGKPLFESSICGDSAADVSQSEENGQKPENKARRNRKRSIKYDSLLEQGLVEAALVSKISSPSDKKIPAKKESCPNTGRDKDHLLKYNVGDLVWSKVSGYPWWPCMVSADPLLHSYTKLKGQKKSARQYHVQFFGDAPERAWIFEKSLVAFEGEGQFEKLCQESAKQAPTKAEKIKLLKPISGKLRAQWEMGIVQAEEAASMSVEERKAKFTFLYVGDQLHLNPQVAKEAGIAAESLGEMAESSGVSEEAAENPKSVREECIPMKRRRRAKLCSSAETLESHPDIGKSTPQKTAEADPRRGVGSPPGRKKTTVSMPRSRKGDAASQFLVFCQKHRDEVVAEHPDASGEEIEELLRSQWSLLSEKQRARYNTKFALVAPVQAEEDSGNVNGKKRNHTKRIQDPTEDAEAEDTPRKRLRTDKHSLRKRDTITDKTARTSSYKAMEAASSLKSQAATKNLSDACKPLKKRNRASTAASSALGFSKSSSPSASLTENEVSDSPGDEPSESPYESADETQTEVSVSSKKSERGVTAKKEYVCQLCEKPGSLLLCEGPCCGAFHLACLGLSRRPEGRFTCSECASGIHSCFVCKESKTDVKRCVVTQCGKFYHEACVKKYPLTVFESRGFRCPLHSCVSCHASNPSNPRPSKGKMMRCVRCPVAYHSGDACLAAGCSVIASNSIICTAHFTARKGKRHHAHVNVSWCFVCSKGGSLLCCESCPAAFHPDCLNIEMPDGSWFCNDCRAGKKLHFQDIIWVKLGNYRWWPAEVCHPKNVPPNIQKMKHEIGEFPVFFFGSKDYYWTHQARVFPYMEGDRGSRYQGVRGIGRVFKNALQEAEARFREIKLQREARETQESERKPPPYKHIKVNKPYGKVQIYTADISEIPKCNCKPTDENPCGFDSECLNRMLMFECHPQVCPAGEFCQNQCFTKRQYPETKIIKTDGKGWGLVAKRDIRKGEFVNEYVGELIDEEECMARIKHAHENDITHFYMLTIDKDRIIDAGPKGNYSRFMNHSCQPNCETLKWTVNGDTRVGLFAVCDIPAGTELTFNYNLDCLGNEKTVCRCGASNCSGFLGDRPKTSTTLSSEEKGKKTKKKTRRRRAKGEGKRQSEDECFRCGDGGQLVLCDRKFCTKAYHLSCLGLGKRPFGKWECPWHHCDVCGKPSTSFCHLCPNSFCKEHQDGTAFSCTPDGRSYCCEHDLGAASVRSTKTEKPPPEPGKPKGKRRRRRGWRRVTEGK
# C2C12 statin: protects C2C12 myotubes from simvastatin toxicity | 330,000 tested, 0.78% active | AID 602340 | ATP luminescence, 48 h; scaled: DMSO 0, geranylgeraniol control 100 | rescue of ATP level, % at 7.49 µM;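 active = mean ATP rescue above about 67%, or every replicate alone reaching that limit, limit read from the data, passing the limit was not always enough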;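 note: myotubes were challenged with 10 µM simvastatin during compound exposure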
# Alpha artifact: interferes with AlphaScreen signal, flagging NSD2 false positives | AID 1053174 | shares compounds with NSD2 inh | AlphaScreen artifact counterscreen, preloaded methylated H4 peptide | AC35, µM (titrated, usually from 10 µM), for inactives: top-dose activity change, negative = signal loss | 1,500 tested, 9.4% active; call rule not given here
# Numbers without * were called inactive; / = no result shown; [ ] = another dose, or the depositor's remark. Sampled rows, rich in hits. Any-hit rate of the full collection: about 1.2%.
SMILES,PglD DTNB,miR122 inh,NSD2 inh,C2C12 statin,Alpha artifact
OCCNC(=S)NCCc1ccccc1,/,/,0,/,/
Cc1cc(C)nc(NS(=O)(=O)c2ccc(NC(=O)c3ccccc3Br)cc2)n1,2,-6,65*,7,1%
c1ccc(CNCCC(Cc2ccccc2)c2ccco2)cc1 (configuration not stated),-1,/,2,/,/
O=C(O)C1CC(c2ccccc2F)=NO1 (configuration not stated),-8,-2,108*,-5,-7%
C=CC[n+]1c(-c2ccc(C)cc2)csc1Nc1c(C)n(C)n(-c2ccccc2)c1=O,-2,-7,25,9,/
CC(NC(=O)c1cccc(Br)c1)c1ccccc1 (configuration not stated),2,-9,96*,9,0%
CNCc1ccccc1Sc1ccc(OC)c(OC)c1,-3,4,56*,-1,-5%
Cc1c(C)n(Cc2ccccc2)c2ccc(C(=O)OCCCN(C)C)cc12,/,/,90*,5,-11%
CC1(C)NC(=O)N(CC(O)CN2C(=O)CCC2=O)C1=O (configuration not stated),-4,-7,0,11,/
Cc1cccnc1Nc1nc(-c2ccc(O)c(O)c2)cs1,-1,-3,51*,-17,-10%
Oc1ccc(-c2csc(Nc3ccccn3)n2)cc1O,4,1,31,-39,/
CC(C)(O)C#Cc1ccc([C@H]2[C@@H](CO)N3CCCCN(C(=O)c4ccncc4)C[C@@H]23)cc1,0,1[16.7 µM],/,21,/
COc1ccc(/C=C(\NC(=O)c2ccccc2)C(=O)N2CCN(C)CC2)cc1,2,/,0,7,/
Nc1ccc(N=Nc2ccccc2O)c(N)c1,4,-8,54*,/,-16%
Cc1[nH][nH]c(=O)c1C(c1c(C)[nH][nH]c1=O)c1cn(C)c2ccccc12,/,/,51*,/,-3%
Cc1cccc(C)c1OCC(O)CNS(=O)(=O)c1ccccc1C(=O)N1CCCCC1 (configuration not stated),2,8,105*,-4,-6%
CC[n+]1c(/C=C/c2ccc(N(C)C)cc2)ccc2ccccc21,/,/,40,/,/
COc1ccc(C(C[N+](=O)[O-])c2c(C)cc3ccccn23)cc1 (configuration not stated),-3,2,/,0,/
C=CCn1cc(-c2ccc(Cl)cc2)cc(C#N)c1=O,7,-3,-11,5,/
O=C(O)c1cc(N/N=C/c2ccc3c(c2)OCCO3)ccc1Cl,/,/,2,/,/
C=CCc1cc(/C=C/c2nc(O)c([N+](=O)[O-])c(=O)[nH]2)cc(OC)c1O,/,/,78*,/,-9%
COc1cc(/C=C/c2cccc[n+]2C)ccc1OCC(=O)Nc1ccccc1C,-5,/,131*,13,-3%
C=C(C)Cn1c2ccc(NC(=O)NCC)cc2c(=O)n1C,-5,-1,28,8,/
CO[C@@H]1CN(C)C(=O)c2cc(NS(C)(=O)=O)ccc2OC[C@H](C)N(C(=O)CC2CC2)C[C@@H]1C,-3,/,/,13,/
CO[C@@H]1CN(C)C(=O)c2ccc(NC(=O)C3CCCCC3)cc2OC[C@@H](C)NC[C@@H]1C,4,-5[16.7 µM],/,-4,/
SMILES,PglD DTNB,miR122 inh,NSD2 inh,C2C12 statin,Alpha artifact
O=[N+]([O-])c1ccccc1NC(=S)N/N=C/c1ccc(O)c(O)c1,/,/,117*,/,1.8µM*
CC(C)c1cn(CC[C@@H]2CC[C@H](NS(=O)(=O)c3ccccc3)[C@@H](CO)O2)nn1,4,/,/,0,/
Cc1ccc(Cl)cc1NC(=O)C[n+]1ccc(Cc2ccc([N+](=O)[O-])cc2)cc1,/,-21,84*,/,-10%
O=C(O)c1ccc(CS(=O)(=O)Cc2ccccc2F)o1,/,/,-2,/,/
C[C@@H]1CN([C@@H](C)CO)C(=O)Cc2cc(NS(=O)(=O)c3ccccc3)ccc2O[C@@H]1CN(C)Cc1ccc(Cl)c(Cl)c1,1,3[16.7 µM],/,-3,/
O=C(c1cc(-c2ccc(Cl)c(Cl)c2)on1)N1CCCCCC1,-2,-2,81*,-19,-2%
O=C(c1coc(=O)c(Br)c1)N1CCOCC1,/,-10,141*,-4,-8%
CNCc1ccccc1Sc1cccc(O)c1,-2,/,74*,/,-4%
CCn1c(-c2cc3c(C(F)(F)F)nn(C)c3s2)n[nH]c1=S,-3,7,52*,1,-6%
Cn1c(=O)c(-c2ccccc2)nc2ccccc21,-6,-1,126*,5,7%
O=C(N/N=C1\C/C(=N\NC(=O)c2ccncc2)c2ccccc21)c1ccncc1,-2,10,108*,2,-2%
Cc1c(N=C2C=C(Br)C(=O)C(Br)=C2)c(=O)n(-c2ccccc2)n1C,/,/,30,/,/
Cc1cccc(NC(=O)Cn2nnc3sc4c(c3c2=O)CC(C)(C)OC4)c1,-8,3,27,/,/
Cc1[nH][nH]c(=O)c1C(c1c(C)[nH][nH]c1=O)c1cn(Cc2cccc3ccccc23)c2ccccc12,-2,-1,/,12,/
CC(C(=O)Nc1ccc(C#N)cc1)N(C)Cc1cccs1 (configuration not stated),-1,35,31,1,/
CCCN(CCC)CCCNC(=S)Nc1ccc2nc(N3CCN(CC)CC3)cc(C)c2c1,/,/,70*,/,-10%
C[C@H]1CN([C@@H](C)CO)C(=O)c2cc(-c3ccccc3)cnc2O[C@@H]1CN(C)C(=O)Cc1ccccn1,4,3[16.7 µM],/,20,/
O=c1c2c(n3cnnc3n1-c1ccccc1)-c1ccccc1CC21CCCC1,/,/,102*,/,-8%
Cc1ccccc1NCC(=O)Nc1cc(S(=O)(=O)N2CCCCC2)ccc1C,-2,5,57*,-9,-7%
CCCCn1c(SCC(=O)Nc2cc(C)[nH]n2)nc2ccsc2c1=O,0,6,/,16,/
O=S(=O)(Nc1cc(Sc2cccc3cccnc23)c(O)c2ccccc12)c1ccccc1,/,/,56*,/,-13%
CN(C)CCNc1nc(-c2ccco2)c2c(c1C#N)CC(C)(C)OC2,5,-2,127*,12,-1%
CN1C(=O)c2cc(NC(=O)c3ccccc3)ccc2OC[C@H]2O[C@@H](CC(=O)NC3CCCC3)CC[C@H]21,2,3[16.7 µM],/,41,/
Cc1ccc(C(=O)Nc2nc3c(s2)CCCC3)o1,-5,-2,3,-23,/
O=c1[nH]nnc2c1sc1nc(N3CCOCC3)c3c(c12)CCCC3,-1,6,3,/,/
CC(=O)NC1=NC(=O)/C(=C/c2cc(C)n(-c3cccc(C(=O)O)c3)c2C)S1,/,7,131*,/,-11%
COc1ccc(-n2c3nc4ccccc4nc3c3c(=N)oc(C)nc32)cc1,-7,-5,115*,-3,3%
Cc1ccc(S(=O)(=O)N(C)C[C@H]2OCCCC[C@@H](C)Oc3ccc(NS(=O)(=O)c4ccc(Cl)cc4)cc3C(=O)N([C@@H](C)CO)C[C@@H]2C)cc1,1,2[16.7 µM],/,7,/
Cc1cc(C)n(-c2nc(NCC(C)O)c3c4c(sc3n2)COC(C)(C)C4)n1 (configuration not stated),2,1,81*,-20,-7%
COCCCNC(=S)Nc1cccc2ncccc12,/,/,86*,/,-1%

# Screening data from PubChem BioAssay.
